Screening results from PubChem BioAssay.
This is a sample that favours compounds with a hit; in the whole collection about 3.5% have one here.
FBW7 act: human FBW7 E3 ligase activation, primary screen | Q969H0 | AlphaScreen FBW7–phospho-cyclin E peptide binding, activator screen | normalized activity (activation), % at 26.1 µM | 0.13% of 650,000 active | AID 1259310; in the data active = normalized activity above about 1.9%;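 also: purified mutant Fbw7 with reduced substrate affinity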
GPR151 ag: human GPR151 activation; Q8TDV0; PathHunter beta-arrestin GPR151 cells, luminescence; activation, % at 11.2 µM; 1% of 650,000 active; AID 1508602; in the data active = activation above about 4.9%;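 also: 0% = median of compound wells and 100% = cells with positive control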
MITF primary: blocks human microphthalmia-associated transcription factor. 0.91% of 650,000 active. inhibition, % at 2.6 µM. AlphaScreen MITF homodimerization, bead proximity signal. O75030; in the data active = inhibition above about 50%;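 also: 0% = vehicle wells with protein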
Target sequence (O75030 whole entry, looked up): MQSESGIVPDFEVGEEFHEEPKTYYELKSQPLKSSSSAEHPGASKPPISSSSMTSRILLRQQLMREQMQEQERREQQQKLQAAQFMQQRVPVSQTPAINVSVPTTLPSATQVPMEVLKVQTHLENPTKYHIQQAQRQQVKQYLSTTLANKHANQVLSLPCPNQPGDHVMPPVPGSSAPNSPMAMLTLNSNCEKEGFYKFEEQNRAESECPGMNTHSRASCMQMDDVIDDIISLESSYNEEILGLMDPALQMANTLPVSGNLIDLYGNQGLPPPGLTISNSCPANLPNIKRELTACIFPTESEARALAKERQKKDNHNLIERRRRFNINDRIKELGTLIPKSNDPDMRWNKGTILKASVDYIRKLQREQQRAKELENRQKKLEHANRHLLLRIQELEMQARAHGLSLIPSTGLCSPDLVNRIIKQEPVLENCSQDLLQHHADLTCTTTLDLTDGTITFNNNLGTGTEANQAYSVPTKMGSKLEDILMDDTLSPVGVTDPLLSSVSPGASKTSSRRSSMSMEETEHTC
TEAD-YAP inh: TEAD-YAP interaction inhibition. 1.4% of 640,000 active. HEK-TIYL cells, TEAD-Gal4/YAP UAS-luciferase luminescence. inhibition, % at 9.12 µM; in the data active = inhibition above about 32%;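 also: 0% = median of test compound wells and 100% = reference inhibitor wells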
MITF confirm: confirmation of human MITF inhibitors. shares compounds with MITF primary. 16% of 4,700 active. AID 1259372. AlphaScreen MITF homodimerization, biotin/His-MITF beads. inhibition, % at 2.6 µM;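 active = inhibition above a cutoff derived from the DMSO control wells, cut at about 28% in these data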;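 also: 0% = MITF dimer wells with DMSO only; inhibitors lower the bead chemiluminescence by keeping MITF from dimerizing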
AS interf ctr: counter-screen: compounds optically interfering with AlphaScreen; shares compounds with MITF primary; LysRS AlphaScreen counterscreen, signal interference, triplicate; inhibition, % at 2.6 µM; 7.6% of 4,700 active; AID 1259376;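 active = inhibition above a cutoff derived from the DMSO control wells, cut at about 30% in these data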
* = called active by the depositor; . = no result given.

SMILES	FBW7 act	GPR151 ag	MITF primary	TEAD-YAP inh	MITF confirm	AS interf ctr
CCOC(=O)C1=C(C)NC2=C(C(=O)C(C(=O)OCC)C(c3ccc(OC)cc3)C2)C1c1cc(OC)ccc1OC (stereo not drawn)	0	0	116*	0	-10	-7
COc1ccccc1OCC(=O)Nc1ncc(Cc2ccc(Br)cc2)s1	1	3	11	4	.	.
COc1cc(CN2CCN(C(=O)CC(C)C)CC2)cc(OC)c1OC	0	1	70*	4	6	2
CCOC(=O)CSc1nc2cc(C(=O)Nc3ccc(OC)c(OC)c3)ccc2c(=O)n1C1CCCCC1	0	1	17	-2	.	.
CCOc1ccc(CN2CCN(Cc3cccc(OC)c3OC)CC2)cc1	1	-1	79*	-3	-3	3
Cc1cc(C)nc(SCc2cc(=O)c(OC(=O)C3(c4ccc(Cl)cc4)CCCC3)co2)n1	0	-1	102*	0	3	-7
O=C(O)c1c[nH]c2c(ccc3cccnc32)c1=O	.	-1	121*	.	98*	101*
COc1ccc(CCNc2cc(-c3c(C)nn(C)c3C)ncn2)cc1	0	1	9	10	.	.
c1ccc(CN2CCC(NCc3ccccn3)CC2)cc1	0	0	62*	4	9	16
COc1ccc(CN2CCN(C(=O)c3cccc(Cl)c3)CC2)c(OC)c1	0	1	54*	1	5	16
O=C(NNC(=S)Nc1ccccc1C(F)(F)F)c1ccccn1	-1	-2	113*	-37	104*	100*
COCCNCCOc1cc(C)ccc1C(C)(C)C	0	-1	51*	10	-14	-7
O=C1CCC(=O)N1C(=O)c1ccc(F)cc1	1	1	2	6	.	.
N#Cc1ccccc1NC(=O)c1ccc(S(=O)(=O)N2CCOCC2)cc1	0	0	55*	-11	-12	-6
Cc1cc(C)cc(NC(=O)CN2C(=O)CC(C)(C)S(=O)(=O)c3ccccc32)c1	1	0	10	-14	.	.
O=C(O)COc1cccc(/C=N/NC(=O)Cn2nnc(-c3ccccc3Cl)n2)c1	1	0	8	1	.	.
Cc1ccc(C(C)C)cc1OCCCCN1CCOCC1	0	1	79*	10	-7	-6
Brc1ccc(CN2CCN(c3ncccn3)CC2)cc1	0	0	54*	5	1	3
O=C(NC(Cc1ccccn1)C(F)(F)F)c1cnc2scc(-c3ccccc3)n2c1=O (stereo not drawn)	0	1	11	7	.	.
COc1cc2c(cc1OC)CN(CC(O)c1ccccc1)CC2 (stereo not drawn)	0	-1	51*	4	-5	-1
CCCCOC(=O)C1=C(C)N(C)C(=O)NC1c1ccccc1I (stereo not drawn)	0	1	-8	4	.	.
Cc1[nH]c2c(-n3c(C)cc(C(F)(F)F)cc3=O)cccc2c1C	0	1	53*	3	9	12
Nc1nnnn1/N=C/c1ccc(-c2ccc(F)c(Cl)c2)o1	0	-1	83*	0	7	15
Cc1ccc2c(NC(=O)c3ccccc3Cl)noc2n1	0	-1	-7	24	.	.
CN1CCN(c2ccc(-c3nc(NCc4cccc(C(F)(F)F)c4)c4ncn(C5CCCCC5)c4n3)cc2)CC1	0	-1	12	12	.	.
SMILES	FBW7 act	GPR151 ag	MITF primary	TEAD-YAP inh	MITF confirm	AS interf ctr
Brc1cccc(CNCc2cccnc2)c1	0	1	16	4	.	.
CCN1CCN(CCCOc2cccc(C)c2C)CC1	0	0	67*	2	9	8
COc1ccccc1-n1c(SCC(=O)NNC=O)nnc1-c1ccc(C)cc1	0	-2	84*	-46	5	8
CCn1c2ccccc2c2cc(CN3CCN(C(=O)c4ccccc4)CC3)ccc21	0	0	23	-1	.	.
O=C(COC(=O)c1ccc([N+](=O)[O-])o1)Nc1ccc2c(c1)OC(F)(F)O2	0	1	82*	14	8	13
CCC(=O)c1ccc(OCc2cccc([N+](=O)[O-])c2)cc1	0	-2	-3	-39	.	.
COc1ccc(CN2CCN(Cc3cccnc3)CC2)cc1	0	2	74*	-14	24	13
COc1ccc(OCC(=O)N2CCN(C(=O)COc3cccc(C)c3)CC2)cc1	0	0	-1	9	.	.
O=C(/C=C/c1ccco1)OCC(=O)N1CCCC1	0	3	17	3	.	.
CC1(C)NC(=O)N(CC(O)COc2ccc3ccccc3c2Br)C1=O (stereo not drawn)	0	3	-5	-13	.	.
Cc1[nH]n2c(=O)cc(C(C)C)nc2c1-c1cccs1	0	1	-5	10	.	.
COC(=O)c1cc(-c2ccc(/C=C3\C(=O)N(c4ccc(S(N)(=O)=O)cc4)N=C3C(F)(F)F)o2)ccc1Cl	0	0	11	10	.	.
O=C(c1ccc(SCc2ccoc2)c([N+](=O)[O-])c1)N1CCOCC1	0	-1	17	-6	.	.
Cc1nc2nc(-c3cccs3)cn2nc1C	0	-5	6	-23	.	.
COc1ccc(CN2CCN(S(C)(=O)=O)CC2)cc1	0	1	57*	20	-2	-8
NC(=O)C1CCN(C(=O)CCC(=O)c2ccc(Cl)cc2)CC1	0	0	-5	-6	.	.
c1ccc2c(c1)CN[C@H](c1nc3ccc(-c4ccncc4)cc3[nH]1)C2	-1	1	13	-15	.	.
Cc1ccc(CNS(=O)(=O)c2ccc(-n3cccn3)cc2)o1	0	0	2	7	.	.
CCCn1c2ccccc2n2c(C(=O)/C=C/c3ccc(OC)c(OC)c3)c(-c3ccc(-c4ccccc4)cc3)nc12	1	0	6	6	.	.
COc1ccc2c(c1)sc1ncc(C(=O)NC(C)(C)CO)c(=O)n12	0	1	1	12	.	.
COCCCN1C(=S)NC2CC1(C)Oc1ccc(Br)cc12 (stereo not drawn)	0	0	2	2	.	.
Cc1ccc2cc(CN(CCO)C(=O)c3ccc(Cl)cc3)c(=O)[nH]c2c1	0	-1	54*	-10	22	9
CCOc1ccccc1NC(=O)NCc1nc(-c2cccnc2)n[nH]1	0	0	3	1	.	.
CCCCOC(=O)CSC1=C(C#N)C(c2cccc([N+](=O)[O-])c2)CC(=O)N1 (stereo not drawn)	0	0	1	-9	.	.
CCCCCCNC(=O)c1ccc(N2CCN(c3ccccn3)CC2)c([N+](=O)[O-])c1	0	0	16	8	.	.
COC(=O)C1=C(C)NC2=C(C(=O)CC(c3ccccc3)C2)C1c1cc(Br)c(O)c(OC)c1 (stereo not drawn)	0	-1	9	12	.	.
